Tests used:
Details in all cases: concentration: 1 μM, replicates: in singlicate; n = 1
[1] = tested on: T1, AMPK-alpha2
T1 construct: gene PRKAA2

[2] = tested on: ANKK1
[3] = tested on: T2, ARK5
T2 construct: gene NUAK1

[4] = tested on: T3, ASK1
T3 construct: gene MAP3K5

[5] = tested on: T4, ASK2
T4 construct: gene MAP3K6

[6] = tested on: AURKA
[7] = tested on: AURKB
[8] = tested on: AURKC
[9] = tested on: AXL
[10] = tested on: T5, BIKE
T5 construct: gene BMP2K

[11] = tested on: BLK
[12] = tested on: BMPR1A
[13] = tested on: BMPR1B
[14] = tested on: BMPR2
[15] = tested on: BMX
[16] = tested on: BRAF
[17] = tested on: T6, BRK
T6 construct: gene PTK6

[18] = tested on: BRSK1
[19] = tested on: BRSK2
[20] = tested on: BTK
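Further: KINOMEscan kinase panel screen.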

SMILES	%Inh [1] [%]	%Inh [2] [%]	%Inh [3] [%]	%Inh [4] [%]	%Inh [5] [%]	%Inh [6] [%]	%Inh [7] [%]	%Inh [8] [%]	%Inh [9] [%]	%Inh [10] [%]	%Inh [11] [%]	%Inh [12] [%]	%Inh [13] [%]	%Inh [14] [%]	%Inh [15] [%]	%Inh [16] [%]	%Inh [17] [%]	%Inh [18] [%]	%Inh [19] [%]	%Inh [20] [%]
COc1ccc(CNC(=O)NC2CCN(c3ccnc(Nc4ccc(OC)cc4)n3)C2)cc1 (stereo not shown) [GSK1379727]	0	0	0	0	0	5	22	56	7	11	43	0	0	30	6	0	9	0	0	12
Cc1c2ccc(N(C)c3ccnc(Nc4cccc(S(N)(=O)=O)c4)n3)cc2nn1Cc1ccccc1.Cl.Cl [GW787226]	0	0	0	0	0	29	54	38	73	0	82	3	0	1	6	95.8	89	0	0	0
Cc1cccc(-c2nc(Nc3ccc4ncsc4c3)c3ccccc3n2)n1 [GW867588]	0	0	0	15	20	22	8	0	0	0	11	0	0	15	0	7	0	0	0	0
O=C(NOCC1CC1)c1ccc(F)c(F)c1Nc1ccc(I)cc1Cl	0	0	0	0	0	0	0	20	2	43	0	0	0	0	0	0	0	0	0	0
Cc1cn2c(=O)cc(N3CCOCC3)nc2n1Cc1cccc(Cl)c1Cl [GSK2334006]	0	0	14	1	3	0	26	44	0	27	37	19	0	0	10	15	5	14	0	0
Cc1nnc(-c2ccc3occ(-c4ccc(C(C)O)cc4)c3c2)o1 (stereo not shown)	14	3	35	0	11	13	27	23	3	18	2	2	23	2	44	1	0	10	13	0
O=C(NCCNc1ccnc(Nc2ccc(F)cc2)n1)c1cc2ccccc2s1 [GSK1379874]	0	0	0	1	0	11	0	32	10	0	23	0	0	15	1	0	29	0	0	0
Cc1nnc(-c2ccc(C)c(-c3ccc(C(=O)Nc4ccc(NS(C)(=O)=O)cc4)cc3)c2)o1 [GW702865]	1	14	0	0	0	30	8	3	1	7	14	0	0	9	16	0	3	9	0	40
O=C(NCCNc1ccnc(Nc2ccc(F)cc2)n1)Nc1ccccc1F [GSK1379880]	0	0	21	1	0	11	32	6	0	0	6	0	0	0	0	0	6	0	0	0
CCCCCc1nc2c(N)ncnc2n1CCCCC [SKF-97255]	11	0	0	0	0	10	37	0	0	0	16	19	0	40	3	0	0	0	22	0
Cc1nnc(-c2ccc3ncc(-c4ccc(S(C)=O)cc4)n3c2)o1 (stereo not shown)	0	0	0	0	9	18	21	0	11	0	0	9	16	18	0	62	14	14	0	24
COc1ccc(S(=O)(=O)NC2CCN(c3cc(C)nc(Nc4cccc(C#N)c4)n3)CC2)cc1.O=C(O)C(F)(F)F [GSK1653539]	0	14	8	0	0	2	7	0	0	5	25	0	0	0	3	0	0	0	0	0
COc1ccc(Nc2ncc(C#N)c(Nc3ccccc3C(N)=O)n2)cc1N1CCN(C)CC1.Cl [GSK1558669]	99.8	52	100	0	22	99.9	99.9	100	98.9	100	99.8	0	80	92	75	98.6	99.7	90.9	88	97.2
N#Cc1ccc(-c2cc(-c3c[nH]nc3-c3ccccn3)ccn2)cc1 [GW693028]	49	0	27	0	0	0	32	0	0	11	17	0	15	6	5	11	30	0	0	0
CSc1ccc(-c2cc3ncnc(SCC(=O)O)c3s2)cc1	5	0	0	0	0	0	78	12	5	12	10	0	0	0	0	0	4	6	10	0
Cc1ccc(C(=O)NCC(N)=O)cc1-n1c(C)cc(OCc2ccc(F)cc2F)c(Br)c1=O	11	0	0	12	0	0	0	8	11	7	14	2	0	0	24	0	23	11	39	0
Cn1ccc2ncnc(Oc3ccc(NC(=O)Nc4ccncc4)c(Cl)c3)c21	5	0	14	0	0	0	3	0	0	0	0	1	0	20	0	0	0	0	0	0
COc1cc(Nc2nccc(N3CCC(NC(=O)c4cccc(NC(C)=O)c4)C3)n2)cc(OC)c1OC (stereo not shown) [GSK1379754]	12	34	31	0	0	97.6	0	88	36	86	34	0	0	0	18	3	19	26	0	0
O=c1cc(N2CCOCC2)nc2n(Cc3cccc(C(F)(F)F)c3)ccn12 [GSK2297543]	0	5	0	0	0	13	0	4	18	18	16	0	0	0	20	0	2	0	7	0
Cn1cc(-c2ccc3c(c2)CCN3C(=O)Cc2ccccc2Cl)c2c(N)ncnc21 [GSK2608885]	30	4	94	0	0	98	86	74	94	23	99.2	10	0	0	93.2	90.5	95.3	0	6	95.6
